Source: PubChem BioAssay (National Center for Advancing Translational Sciences (NCATS))
Lamin A splicing = modulators of lamin A splicing. HeLa LMNA splicing GFP/RFP minigene ratio, 48 h. Potency, µM (highest dose often 46.1 µM), most hits filed as inhibitors. hit rate 0.01% among 200,000. AID 1487; active = well fitted inhibition curve with a large enough effect in the signal ratio, with a control signal flat, not every such curve was filed as active; inconclusive = small, poorly fitted or top-dose-only effect, or effect the other way, or a change in a side signal; the % refers to the signal ratio
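Read-out is the ratio of GFP to DsRed2 object intensity, acquired by 488 nm laser-scanning cytometry on HeLa lamin A-EGFP minigene reporter cells. Compound incubation 48 hrs at 37 °C in Opti-MEM with 2% FBS; DMSO 0.5% final.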
HPGD inh = blocks human HPGD enzyme activity; hit rate 4.3% among 150,000; AID 894; Potency, µM, most hits filed as inhibitors; purified HPGD, NADH fluorescence kinetic, PGE2 substrate; P15428
Target sequence (P15428 whole entry, looked up): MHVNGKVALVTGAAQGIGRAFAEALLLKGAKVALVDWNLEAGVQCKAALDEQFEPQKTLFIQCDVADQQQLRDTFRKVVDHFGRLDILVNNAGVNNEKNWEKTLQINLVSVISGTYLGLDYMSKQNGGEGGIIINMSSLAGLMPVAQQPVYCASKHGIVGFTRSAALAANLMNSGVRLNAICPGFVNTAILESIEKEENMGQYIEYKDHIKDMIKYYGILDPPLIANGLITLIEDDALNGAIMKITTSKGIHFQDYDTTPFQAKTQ
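20 nM HPGD preincubated 15 min at room temperature with compound in 50 mM Tris-HCl pH 8, 0.01% Tween 20. Started with 1 mM NAD+ and 30 uM prostaglandin E2; NADH fluorescence (360/450 nm) read 5 times over 30-s intervals, last minus first.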
ALDH1A1 block = inhibitors of human aldehyde dehydrogenase 1A1 | Purified ALDH1A1, NADH fluorescence, propionaldehyde substrate | Potency, µM (highest dose often 75.3 µM), actives largely listed as inhibitors | hit rate 7.3% among 220,000
PNC inhibitor = inhibitors of perinucleolar compartment assembly; AID 2417; hit rate 3.1% among 140,000; PC3M PTB-GFP, PNC prevalence imaging, 16 h; hits give low values; activity change (PNC), negative = inhibition, % at 10 µM;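 active = readout at or below -70, meaning at least 70% loss of cells showing the perinucleolar compartment, a nuclear body marking cancer cells; inconclusive = readout between -30 and a set limit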
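PC3M cells stably expressing PTB-GFP, 750–1000 cells/well, treated 16 h at 37 °C with compound (23 nl of library stock), in duplicate. After paraformaldehyde fixation and Hoechst stain, imaged at 20x; PNC prevalence scored by image analysis.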
ALOX12 inhib = 12-hLO (ALOX12) enzyme inhibition; P18054; purified 12-hLO, xylenol orange hydroperoxide absorbance; Potency, µM (highest dose often 57.1 µM), most hits filed as inhibitors; hit rate 0.12% among 150,000; AID 1452; active = well fitted inhibition curve with a large enough effect; inconclusive = small, poorly fitted or top-dose-only effect; also: nearly all actives have a fitted effect of over 55% in size
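Purified human 12hLO (150 nM final) was preincubated with compounds for 15 min at room temperature in 25 mM Hepes pH 7.0, 0.01% Triton X-100, then reacted with 40 uM arachidonic acid for 30 min. Hydroperoxide was detected with ferrous iron/xylenol orange.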
A number is an active result; . = inactive; ? = inconclusive; / = not tested or not shown; [ ] = another dose, or the depositor's remark. An excerpt weighted towards active compounds, which were near 10% of everything screened. Unless noted, calls follow the shape of the dose curve; as a rule, active = well fitted inhibition curve with a large enough effect (not every such curve was filed as active); inconclusive = small, poorly fitted or top-dose-only effect, or another doubt; inactive = no such curve, though single readings can be large or run the other way.

SMILES | Lamin A splicing | HPGD inh | ALDH1A1 block | PNC inhibitor | ALOX12 inhib
COc1ccc2nc(NC(=O)CSc3nnnn3C3CCCCC3)sc2c1 | ? | . | ? | . | .
COc1ccc(C)c2sc(N(Cc3cccnc3)C(=O)C3CCCCC3)nc12 | . | / | / | / | /
Nc1nc(NC(=O)c2ccco2)nn1-c1ccccc1 | . | . | . | -90 | .
CCOC(=O)CSc1nc(C)cc(=O)[nH]1 | . | . | . | . | .
Cc1cc(C)nc(N/N=C/c2ccc(N3CCOCC3)cc2)n1 | ? | / | . | / | /
CCc1cc2ccccc2nc1SCC(=O)N1CCN(C(=O)c2ccco2)CC1 | ? | . | . | . | .
CCN(CC)S(=O)(=O)c1ccc(C(=O)N2CCc3ccccc32)cc1 | / | / | 5µM | / | /
CCC(Sc1ccc2nnc(-c3ccc(F)cc3)n2n1)C(=O)OC (centres undefined) | . | . | ? | ? | .
Cc1ccc2[nH]c3c(NCCN4CCOCC4)ncnc3c2c1 | . | . | . | -84 | .
Nc1c(C(=O)N2CCCCC2)sc(=S)n1-c1ccccc1 | . | 3.2µM | 1.4µM | ? | .
O=[N+]([O-])c1cc(S(=O)(=O)C(F)(F)F)ccc1Sc1nc2ccccc2s1 | ? | 25µM | . | . | .
CCN(CC)c1ccc2c(c1)OC(N)=C(C#N)C2c1cccnc1 (centres undefined) | . | . | . | -99 | .
CN(NC(=O)/C=C/C(=O)O)c1ncc(C(F)(F)F)cc1Cl | . | / | 2.8µM | / | /
O=C(NCc1ccccc1)C(=O)NCC1OCCN1S(=O)(=O)c1cccs1 (centres undefined) | . | . | ? | ? | .
CCOC(=O)c1sc2ncn(/N=C/N(C)C)c(=O)c2c1C | . | . | . | -86.4 | .
CC1(C)Cc2nc3oc4c(N5CCOCC5)ncnc4c3cc2CO1 | . | ? | ? | -109 | .
COc1cccc(/C=C/C(=O)OCC(=O)NCC2CCCO2)c1 (centres undefined) | . | ? | ? | . | .
COc1ccc(C2/C(=C(\O)c3cc(C)ccc3C)C(=O)C(=O)N2CCN(C)C)cc1OC (centres undefined) | . | . | . | . | .
CCCC(c1nnnn1Cc1ccco1)N1CCC(C(N)=O)CC1 (centres undefined) | . | . | 3.5µM | . | .
Cc1nn(C)c(C)c1S(=O)(=O)N1CCCC(C(=O)NCC2COc3ccccc3O2)C1 (centres undefined) | . | . | . | . | .
Cc1cccc(N2C(=O)CC(N3CCN(c4ccccc4)CC3)C2=O)c1 (centres undefined) | . | . | ? | . | .
O=C(C1=C(O)C(=O)N(Cc2ccco2)C1c1cccnc1)c1cc2ccccc2o1 (centres undefined) | . | . | 14.1µM | . | .
Oc1ccccc1C(=S)N1CCCCCC1 | . | 8.9µM | 25µM | ? | .
O=C(O)CC(=O)Nc1cc(Cl)ccc1O | . | . | . | . | .
CC(C)c1ccccc1NC(=O)c1ccco1 | . | . | . | -96 | .
SMILES | Lamin A splicing | HPGD inh | ALDH1A1 block | PNC inhibitor | ALOX12 inhib
Cn1nnc2c(N3CCN(c4cccc(Cl)c4)CC3)ncnc21 | . | / | / | / | /
COC(=O)c1ccc(OCC2c3cc(OC)c(OC)cc3CCN2C(=O)Cc2ccc(OC)c(OC)c2)cc1 (centres undefined) | . | / | / | / | /
Cc1ccc(NC(=O)CCl)cc1S(=O)(=O)N1CCCCCC1 | ? | / | 1.5µM | / | /
O=C(OC(C(=O)Nc1cccc(C(F)(F)F)c1)c1ccccc1)C1CCCCC1 (centres undefined) | ? | . | 14µM | . | .
CCC(/C=C1\Sc2ccc(OC)cc2N1CC)=C\c1sc2ccc(OC)cc2[n+]1CCCS(=O)(=O)[O-] | . | / | 1.3µM | / | /
COC(=O)c1oc(-c2ccc(Cl)cc2)nc1C | ? | / | 25µM | / | /
COc1cccc2cc(C(=O)N3CCc4ccccc4C3)c(=O)oc12 | . | 7.9µM | . | ? | .
CC1CCN(C(=O)CN2CC(C)Sc3ccccc32)CC1 (centres undefined) | . | / | / | / | /
Cc1ccccc1CNC(=O)c1ccc2nc(C(C)C)oc2c1 | . | / | / | / | /
